Values joined by “and” are separate entries in the source; they are usually repeats but may differ in a detail not shown here. Equal entries are not always repeated. Records with an inconclusive call do not appear. The source holds several records for some structures; these can differ, active in one and inactive in another. Active and inactive are the calls of the source. Calls come from the whole dose curve; as a rule, active = well fitted curve in the direction sought with a large enough effect; inconclusive = small, poorly fitted or top-dose-only effect, or another doubt; inactive = no such curve, though single readings can be large; an effect the other way counts as inactive or inconclusive.
Experiments:
Hek293T = test: Primary qHTS to identify gynecologic anti-cancer compounds using libraries of approved drugs and bioactive compounds (AID 1345084); settings: Gynecologic cancer cell panel viability, ATPlite luminescence, 48 h, control line for the selectivity index; series mostly up to 57.5 µM; note: nearly all actives have a fitted effect of over 55% in size
How it was run: (§1)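 Five-point cytotoxicity, 48 h drug exposure at 37 C, 5% CO2, on cells seeded 16 h beforehand. ATP content read by ATPlite luminescence.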

JEG-3 = test: as above; settings: Gynecologic cancer cell panel viability, ATPlite luminescence, 48 h; series mostly up to 57.5 µM
How it was run: as §1

OV90 = test: as above; settings: Gynecologic cancer cell panel viability, ATPlite luminescence, 48 h; series mostly up to 57.5 µM
How it was run: as §1

SKOV3 = test: as above; settings: Gynecologic cancer cell panel viability, ATPlite luminescence, 48 h; series mostly up to 57.5 µM
How it was run: as §1

Tov-21-G = test: as above; settings: Gynecologic cancer cell panel viability, ATPlite luminescence, 48 h; series mostly up to 57.5 µM
How it was run: as §1

Tov112D = test: as above; settings: Gynecologic cancer cell panel viability, ATPlite luminescence, 48 h; series mostly up to 57.5 µM
How it was run: as §1

[1] = Drug repurposing screens with cells derived from glioblastoma tumor samples (AID 1345199); settings: GBM patient neurospheres viability, ATP luminescence, 48 h; note: nearly all actives have a fitted effect of over 40% in size; note: potency is the fitted concentration of half-maximal effect
How it was run: (§2)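 Primary testing used CD133+ neurospheres from four GBM patients, seven concentrations, 48 h exposure and ATP-based viability; confirmation added three slower-growing patient lines.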

PA-1 = test: Primary qHTS to identify gynecologic anti-cancer compounds using libraries of approved drugs and bioactive compounds (AID 1345084); settings: Gynecologic cancer cell panel viability, ATPlite luminescence, 48 h; series mostly up to 57.5 µM; note: nearly all actives have a fitted effect of over 55% in size
How it was run: as §1

astro = test: Drug repurposing screens with cells derived from glioblastoma tumor samples (AID 1345199); settings: viability, ATP luminescence, 48 h; series mostly up to 45.9 µM; note: nearly all actives have a fitted effect of over 40% in size; note: potency is the fitted concentration of half-maximal effect
How it was run: as §2

[2] = at 46.1 µM (top of the series), tumour line C
[3] = at 46 µM (top of the series), tumour line A
[4] = at 20 µM (top of the series), tumour line C
[5] = at 21.2 µM (top of the series), tumour line B
[6] = at 21.2 µM (top of the series), tumour line D
[7] = at 45.9 µM (top of the series), tumour line B
[8] = at 45.9 µM (top of the series), tumour line D
% is set by controls: 0 for no effect and ±100 for the full control effect.

CN1CCN(C2=Nc3ccccc3Sc3ccc(Cl)cc32)CC1
inactive: Potency (Hek293T) | Potency (JEG-3) | Potency (OV90) | Potency (SKOV3) | Potency (Tov-21-G) | Potency (Tov112D) | activity, negative = cell killing [1, 2] -6.22%
active: Potency ([1]; tumour line A) 7.94 µM | Potency ([1]; tumour line D) 17.8 µM

CCc1oc2ccccc2c1C(=O)c1cc(Br)c(O)c(Br)c1
active: Potency ([1]; tumour line D) 35.5 µM | Potency (astro) 28.2 µM
inactive: Potency (Hek293T) | Potency (JEG-3) | Potency (OV90) | Potency (PA-1) | Potency (Tov-21-G) | Potency (Tov112D) | activity, negative = cell killing [1, 3] -39.6% | activity, negative = cell killing [1, 2] -6.19%

CCOC(=O)[C@@](C)(N)Cc1ccc(O)c(O)c1
inactive: Potency (Hek293T) | Potency (JEG-3) | Potency (OV90) | Potency (PA-1) | Potency (Tov-21-G) | Potency (Tov112D) | activity, negative = cell killing [1, 4] -6.91% | activity, negative = cell killing [1, 5] -8.87% | activity, negative = cell killing [1, 6] -6.68% | activity, negative = cell killing ([1]; at 21.3 µM (top of the series), tumour line A) -12.3% | Potency (astro)

CC[N+](C)(CC)CCOC(=O)C(O)(c1ccccc1)C1CCCCC1 (stereo not drawn)
inactive: Potency (Hek293T) | Potency (JEG-3) | Potency (OV90) | Potency (PA-1) | Potency (Tov-21-G) | Potency (Tov112D) | activity, negative = cell killing [1, 7] 4.51% | activity, negative = cell killing [1, 8] -27.2% | activity, negative = cell killing [1, 2] -9.68% | Potency (astro)

O=S(=O)(O)c1ccc(O)cc1
inactive: Potency (Hek293T) | Potency (JEG-3) | Potency (PA-1) | Potency (SKOV3) | Potency (Tov-21-G) | Potency (Tov112D) | activity, negative = cell killing [1, 7] -17.6% | activity, negative = cell killing [1, 8] -11% | activity, negative = cell killing [1, 2] -1.85% | Potency (astro)

CC(=O)OCC(=O)[C@H]1CC[C@H]2[C@@H]3CCC4=CC(=O)CC[C@]4(C)[C@H]3CC[C@]12C
active: Potency ([1]; tumour line A) 8.91 µM
inactive: Potency (Hek293T) | Potency (JEG-3) | Potency (OV90) | Potency (SKOV3) | Potency (Tov-21-G) | Potency (Tov112D) | activity, negative = cell killing [1, 2] -12.5% | Potency (astro)

CCOc1ccc(NC(C)=O)cc1
inactive: Potency (Hek293T) | Potency (JEG-3) | Potency (PA-1) | Potency (SKOV3) | Potency (Tov-21-G) | Potency (Tov112D) | activity, negative = cell killing [1, 7] 4.81% | activity, negative = cell killing [1, 8] -8.88% | activity, negative = cell killing [1, 3] -27% | activity, negative = cell killing [1, 2] -1.2% | Potency (astro)

CCCCc1cc2ccccc2c(OCCN(C)C)n1
inactive: Potency (Hek293T) | Potency (JEG-3) | Potency (PA-1) | Potency (Tov-21-G) | Potency (Tov112D) | activity, negative = cell killing [1, 4] -4.36% | activity, negative = cell killing [1, 5] -17.4%

C=C[C@H]1CN2CC[C@H]1C[C@H]2[C@H](O)c1ccnc2ccc(OC)cc12
inactive: Potency (Hek293T) | Potency (JEG-3) | Potency (PA-1) | Potency (SKOV3) | Potency (Tov-21-G) | Potency (Tov112D) | activity, negative = cell killing [1, 7] -17.2% and -20.5% | activity, negative = cell killing [1, 2] -25.6% and -17.6%
active: Potency ([1]; tumour line A) 11.2 µM and 17.8 µM

Oc1ccccc1C=NCc1ccccc1
inactive: Potency (Hek293T) | Potency (JEG-3) | Potency (SKOV3) | Potency (Tov-21-G) | Potency (Tov112D) | activity, negative = cell killing [1, 7] -13.2% | activity, negative = cell killing [1, 8] -14.3% | activity, negative = cell killing [1, 2] -2.77% | Potency (astro)

CCOC(=O)C(C#N)=C(c1ccccc1)c1ccccc1
active: Potency ([1]; tumour line A) 11.2 µM
inactive: Potency (Hek293T) | Potency (JEG-3) | Potency (PA-1) | Potency (SKOV3) | Potency (Tov-21-G) | Potency (Tov112D) | activity, negative = cell killing [1, 7] -12.8% | activity, negative = cell killing [1, 8] -4.23% | Potency (astro)

CCN(CC)CCNC(=O)c1cc(Br)c(N)cc1OC
inactive: Potency (Hek293T) | Potency (JEG-3) | Potency (PA-1) | Potency (SKOV3) | Potency (Tov-21-G) | Potency (Tov112D) | activity, negative = cell killing [1, 7] -11.2% | activity, negative = cell killing [1, 8] -11.8% | activity, negative = cell killing [1, 2] -28.9% | Potency (astro)
active: Potency ([1]; tumour line A) 7.94 µM

NC(=O)n1c(O)c(C(=O)c2cccs2)c2cc(Cl)ccc21
inactive: Potency (Hek293T) | Potency (JEG-3) | Potency (OV90) | Potency (SKOV3) | Potency (Tov-21-G) | Potency (Tov112D) | activity, negative = cell killing [1, 7] -6.38% | activity, negative = cell killing [1, 8] -26.9%
active: Potency ([1]; tumour line A) 22.4 µM | Potency ([1]; tumour line C) 18.4 µM

Cc1nc(-c2ccc(Cl)cc2)oc1COC(C)(C)C(=O)O
inactive: Potency (Hek293T) | Potency (JEG-3) | Potency (PA-1) | Potency (SKOV3) | Potency (Tov-21-G) | Potency (Tov112D) | activity, negative = cell killing [1, 7] -18.8% | activity, negative = cell killing [1, 8] -2.81% | activity, negative = cell killing [1, 2] -9.1% | Potency (astro)

O=C(O)CCc1nc2ccccc2[nH]1
inactive: Potency (Hek293T) | Potency (JEG-3) | Potency (OV90) | Potency (SKOV3) | Potency (Tov-21-G) | Potency (Tov112D) | activity, negative = cell killing [1, 7] -11.4% | activity, negative = cell killing [1, 8] 5.36% | activity, negative = cell killing [1, 3] -40.1% | activity, negative = cell killing [1, 2] -13.5% | Potency (astro)

O=[N+]([O-])c1ccc(/C=N\O)o1
inactive: Potency (Hek293T) | Potency (JEG-3) | Potency (PA-1) | Potency (SKOV3) | Potency (Tov-21-G) | Potency (Tov112D) | activity, negative = cell killing [1, 7] -7.45% | activity, negative = cell killing [1, 8] -31.7% | activity, negative = cell killing [1, 2] 1.04% | Potency (astro)

CC(CNC1CCCCC1)OC(=O)c1ccccc1 (stereo not drawn)
inactive: Potency (Hek293T) | Potency (JEG-3) | Potency (PA-1) | Potency (SKOV3) | Potency (Tov-21-G) | Potency (Tov112D) | activity, negative = cell killing [1, 4] 10.5% | activity, negative = cell killing [1, 5] -8.26% | activity, negative = cell killing [1, 6] -19.5% | Potency (astro)

Cc1ccc(-c2ncc(Cl)cc2-c2ccc(S(C)(=O)=O)cc2)cn1
inactive: Potency (Hek293T) | Potency (JEG-3) | Potency (OV90) | Potency (SKOV3) | Potency (Tov-21-G) | Potency (Tov112D) | activity, negative = cell killing [1, 7] -0.088% | activity, negative = cell killing [1, 8] -1.02% | activity, negative = cell killing [1, 2] -0.632% | Potency (astro)

CCOc1ccccc1OCCN[C@H](C)Cc1ccc(OC)c(S(N)(=O)=O)c1
active: Potency ([1]; tumour line A) 35.5 µM
inactive: Potency (Hek293T) | Potency (JEG-3) | Potency (PA-1) | Potency (SKOV3) | Potency (Tov-21-G) | Potency (Tov112D) | activity, negative = cell killing [1, 7] -15.7% | activity, negative = cell killing [1, 8] -16.9% | activity, negative = cell killing [1, 2] -16.6% | Potency (astro)

From PubChem BioAssay (NCATS)
